Compound activity (PubChem BioAssay)
AMA1 RON2 block – disrupts binding of P. falciparum AMA1 to RON2; AlphaScreen AMA1-biotinylated RON2 peptide binding; Potency, µM (titrated, usually from 58.2 µM), for the others: at the highest dose activity change, negative = inhibition, usual class: inhibitors; actives 0.2% (n = 360,000);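 note: 0% = vehicle wells and -100% = peptide control; nearly all actives have a fitted effect of over 45% in size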
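AMA1 (3D7) with his tag at 25 nM final met compounds first, then biotinylated RON2 peptide at 25 nM; detection used donor plus acceptor beads, 10 µg/mL apiece, read by AlphaScreen after 30 min at room temperature.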
Pf growth 96h – P. falciparum growth inhibition at 96 hour, primary screen for plastid delayed-death inhibitors; P. falciparum luciferase reporter growth, 96 h; Potency, µM (top dose mostly 28.7 µM), for the others: at the top dose activity change, negative = inhibition, usual class: inhibitors; actives 6.9% (n = 320,000); note: % is set by controls: 0 for no effect and ±100 for the full control effect
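Infected RBCs, 2% Hct / 0.05% parasitemia final; luciferase-reporter P. falciparum; cpd 96 h, 37 C, 5% CO2; luciferase detection reagent; luminescence.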
HCV inhibitor – blocks hepatitis C virus; Huh7.5.1 HCVcc-Cre infection, luciferase reporter, 44 h; Potency, µM (titrated, usually from 41.8 µM), without a hit: top-dose activity change, negative = inhibition, actives largely listed as inhibitors; actives 3.4% (n = 340,000); AID 651820; note: % is set by controls: 0 for no effect and ±100 for the full control effect
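A cell-based infection assay in which seeded cells (1,000 per well) receive test compound after 4 h, are inoculated with HCVcc-Cre at approximately 0.5 moi, and are incubated 44 h before luminescence detection.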
NS1 function inh – inhibitors of influenza NS1 protein function; Potency, µM (highest dose often 46.1 µM), without a hit: at the top dose activity, positive = more growth; actives 0.4% (n = 270,000); AID 2326; calls by dose curve; note: actives are rising curves; nearly all actives have a fitted effect of over 50% in size
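Read-out: OD600 growth recovery of NS1-expressing budding yeast. Cells grown overnight at 30C in -URA glucose medium, washed, resuspended and diluted 1:100 in 2% galactose assay medium, pH 6.0. Same strain lacking NS1 served as positive control.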
Pf growth 48h – P. falciparum growth inhibition at 48 hours (one generation); AID 504832; Potency, µM (titrated, usually from 28.7 µM), inactives show at the highest dose activity change, negative = inhibition, hits mostly inhibitors; actives 5.9% (n = 310,000); P. falciparum luciferase growth in erythrocytes, 48 h; note: % is set by controls: 0 for no effect and ±100 for the full control effect
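Here the parasites carry a stable luciferase gene and grow inside erythrocytes in Albumax-based RPMI medium with compound for one erythrocytic cycle. Activity is scored as loss of luminescent signal.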
SARS PLP yeast – inhibitors of SARS-CoV papain-like protease in yeast; S. cerevisiae expressing SARS-CoV PLpro, growth rescue; Potency, µM (top dose mostly 32.9 µM), for the others: at the top dose activity, positive = growth rescue, usual class: activators; actives 0.19% (n = 330,000); AID 485353; calls by dose curve; note: 0% is about no effect; nearly all actives have a fitted effect of over 55% in size
* marks the source's active call; other numbers are inactive results; ? = inconclusive; nt = no result shown; ! = a repeat was not active; [ ] = another dose, or the depositor's remark. A selection: hits, their analogues and other compounds. The true share with any hit is near 12%. Unless noted, calls come from the whole dose curve; as a rule, active = well fitted curve in the direction sought with a large enough effect; inconclusive = small, poorly fitted or top-dose-only effect, or another doubt; inactive = no such curve, though single readings can be large; an effect the other way counts as inactive or inconclusive. Potency is the fitted concentration of half-maximal effect.

SMILES	AMA1 RON2 block	Pf growth 96h	HCV inhibitor	NS1 function inh	Pf growth 48h	SARS PLP yeast
COc1cc(C(=O)Nc2ccc(Cl)c(C(F)(F)F)c2)cc(OC)c1OC	-7%	-9%	14µM*	-55%	13µM*	-55%
N#CC1(NC(=O)CSc2nc3ccccc3o2)CCCCC1	27%	nt	12%	nt	nt	14%
O=C(NCCN1CCOCC1)C(=O)NCC1OCCCN1S(=O)(=O)c1cc(F)ccc1F (centres undefined)	1%	62%	13%	3%	31%	0%
Cc1nc(-c2ccccc2)[nH]c(=O)c1Oc1ccc(Cl)cc1Cl	19%	-22%	-20%	0%	0%	0%
CCCCOC(=O)c1cccnc1	-10%	?	14%	0%	?	0%
Cc1ccc(N2CCN(C(=O)c3cc(-c4ccc(F)cc4)[nH]c3C)CC2C)cc1 (centres undefined)	-18%	?	11µM*	-34%	?	-11%
CN1C(=O)N(C)C(=O)C2(Cc3cc(N)ccc3N3CCN(c4ccccc4F)CC32)C1=O (centres undefined)	nt	nt	nt	-2%	nt	-6%
COc1ccccc1C(=O)COC(=O)C1CCN(S(=O)(=O)c2ccccc2)CC1	2%	nt	nt	nt	nt	nt
COC(=O)C1=CN(c2ccc(OC)cc2)C=C(C(=O)OC)C1c1cc(OC)c(OC)cc1OC	-2%	4.1µM*	-14%	15%	24%	0%
CC(C)OP(=O)(c1ccc(N(C)C)cc1)C(Nc1ccccc1)c1ccccc1 (centres undefined)	?	?	-27%	-4%	8.3µM*	-1%
CCC(C)(C)n1nnnc1C(c1cc2cc(C)ccc2[nH]c1=O)N1CCCc2ccccc21 (centres undefined)	13%	?	-2%	9%	nt	-10%
Cc1cc(C)n(-c2ccc(N3CCOCC3)nn2)n1	1%	39%	5%	2%	72%	1%
Cc1[nH]c2ccc(F)cc2c1CCN(Cc1ccncc1)C(=S)Nc1ccccc1	7%	?	?	nt	?	-1%
CC(=O)Nc1sc2c(c1C#N)CCC(C)C2 (centres undefined)	1%	8%	-14%	-5%	3%	-2%
O=C(Nc1ccccc1C(=O)O)c1cccc(NC(=O)c2ccco2)c1	-9%	11%	18%	-1%	?	9%
Cn1c(SCc2ccccc2)nc2ccsc2c1=O	-7%	-170%	10µM*	-4%	?	-6%
COc1cc(C=O)cc(OC)c1OS(=O)(=O)c1ccc(NC(C)=O)cc1	-2%	4.1µM*	-23%	0%	28%	-2%
CCCCc1nc2ccccc2c(=O)n1-c1ccccc1[N+](=O)[O-]	-3%	34%	-10%	5%	?	-4%
COc1ccc(N2C(=O)C3C4C=CC(C4)C3C2=O)c(OC)c1 (centres undefined)	-4%	nt	9%	?	7%	1%
O=C(CN1C(=O)NC2(CCCc3ccccc32)C1=O)NCC(F)(F)F (centres undefined)	5%	12%	11%	-3%	20%	-2%
Cc1[nH]c(-c2ccc(F)cc2)cc1C(=O)N1CCN(c2ccccc2F)CC1	-13%	3.7µM*	?	-11%	-51%	-8%
COc1ccc(CCNC[C@@H](O)c2ccc(O)cc2)cc1OC	nt	-36%	nt	0%	-9%	nt
CC[C@@]1(O)C(=O)OCc2c1cc1n(c2=O)Cc2cc3c([N+](=O)[O-])cccc3nc2-1	nt	?	nt	nt	8.5µM*	nt
O=C1OC2(CCCCC2)CC2=C1C1O[C@](c3ccsc3)(Cc3c1ccc1ccccc31)O2	nt	?	nt	1%	31%[5.75 µM]	-3%[6.58 µM]
COc1ccc(CN(C)C(=O)Cn2cnc3c(SC)nc(N)nc32)cc1OC	0%	nt	4.5µM*	nt	nt	-6%
SMILES	AMA1 RON2 block	Pf growth 96h	HCV inhibitor	NS1 function inh	Pf growth 48h	SARS PLP yeast
CCOC(=O)C1=NNC(C(=O)c2ccc(Cl)cc2)C1c1ccc(OC)cc1 (centres undefined)	0%	13µM*	?	nt	?	0%
COCCNC(=O)c1onc(CSc2cc(C)cc(C)c2)c1C(=O)NCCOC	6%	21%	-4%	2%	44%	1%
O=c1[nH]c2ccccc2n1C1CCN(CCCC(c2ccc(F)cc2)c2ccc(F)cc2)CC1	?	2.6µM*	2µM*!	6%	?	4%
CC1CCN(c2nncc3ccccc23)CC1	0%	6.6µM*	-9%	-15%	?	-11%
COC(=O)c1cccc(NC(=O)COc2cccc([N+](=O)[O-])c2)c1	-1%	-1%	?	-8%	81%	0%
O=C(C[n+]1cc(-c2ccc(Cl)cc2)n2c1CCC2)N1c2ccccc2Sc2ccccc21	-3%	?	-5%	-2%	1.7µM*	2%
COc1ccc(CNS(=O)(=O)c2ccc3c(c2)CC(C)N3C(=O)C2CC2)cc1 (centres undefined)	-5%	?	22µM*	-2%	-1%	-1%
C[C@H](NC(=O)c1ncn(Cc2ccccc2)c1C(=O)N[C@@H](C)c1ccccc1)c1ccccc1	-12%	8.3µM*	?	nt	?	-9%
Cc1cc(-c2nnc(CCC(=O)N(C)C(C)c3cccs3)o2)no1 (centres undefined)	1%	2%	0%	2%	15%	-1%
Nc1ccccc1-c1ccc([N+](=O)[O-])cc1	-1%	nt	-23%	nt	nt	nt
CC[n+]1ccccc1/C=C1\Sc2ccc(C)cc2N1C	0%	26%	6.3µM*	-42%	1µM*	-3%
Cc1cccc(NC(=S)NCc2cccn2C)c1	14%	12µM*	?	29%	nt	-9%
CC(=O)O[C@H]1C[C@H](O[C@H]2[C@@H](O)CC(O[C@H]3[C@@H](O)C[C@H](O[C@H]4CC[C@@]5(C)[C@H](CC[C@@H]6[C@@H]5CC[C@]5(C)[C@@H](C7=CC(=O)OC7)CC[C@]65O)C4)O[C@@H]3C)O[C@@H]2C)O[C@H](C)[C@H]1O[C@@H]1O[C@H](CO)[C@@H](O)[C@H](O)[C@H]1O (some centres undefined)	nt	4.8µM*	nt	nt	?	nt
O=C(CSCc1ccc(Cl)cc1)NCc1ccccn1	81%	-25%	-10%	22%	2%	?
CC(C)(C)[C@@H]1C=C(C(N)=O)O[C@H](OCCCCO)C1	31%	nt	9%	nt	nt	nt
CCc1cccc(NC(=O)c2snc3c(=O)[nH]cnc23)c1	12%	-16%	-7%	-5%	4%	-4%
Cc1cccc(Nc2nc(-c3cccs3)cs2)n1	-17%	0%	?	23%	31%	-114%
COCCNC(=O)CN1CCCCCC1	-17%	43%	?	2%	8%	0%
CC(=O)N(O)CCCCCNC(=O)CCC(=O)N(O)CCCCCNC(=O)CCC(=O)N(O)CCCCCN	172%	?	14µM*	-10%	?	22%
CCN(c1ccc(NC(=O)COC(=O)CCc2cc(OC)c(OC)c(OC)c2)cc1)C(C)C	-21%	12%	6%	nt	-11%	-7%
